Screens as filed in PubChem.
Smad3 inh – inhibitors of human Smad3 transcription factor binding. P84022. AID 630. hit rate 0.29% among 88,000. inhibition, % at 25 µM. TR-FRET Smad3/Dy647-FoxH1 peptide binding, europium anti-His;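 active = compounds that reduce the energy-transfer binding signal between the protein and its labelled peptide by more than half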;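 note: 0% = Smad3 plus labelled peptide maximal FRET and 100% = peptide-only background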
ERa SRC1 inh – ER-alpha (human) coactivator binding inhibition; TR-FRET ER-alpha LBD / SRC-1 peptide, estradiol-bound; P03372; inhibition, % at 25.6 µM; hit rate 1.7% among 86,000; in the data active = inhibition above about 50%;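 note: 0% = receptor plus peptide control and 100% = peptide only without receptor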
Candida biofilm – kills Candida albicans biofilms; hit rate 0.14% among 85,000; C. albicans biofilm + clotrimazole, Alamar Blue; inhibition, % at 6 µM;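 active = inhibition above 20%; inactive = inhibition below 20%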;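 note: preformed 24 hr biofilms exposed to compound for 48 hr; 0% = biofilm without compound and 100% = blank killed by clotrimazole plus chlorhexidine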
ERa SRC1 pot – enhances coactivator binding to human estrogen receptor alpha. hit rate 1.3% among 86,000. AID 639. P03372. coactivator binding (% of control), % at 25.6 µM. TR-FRET ERalpha-LBD/SRC-Cy5 coactivator binding, 2 h; 100 = basal binding, no effect; in the data active = activity above about 200%;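 note: binding measured in presence of low estradiol as agonist stimulus; 0% = peptide alone without receptor and 100% = receptor with peptide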
ERb coact inh – blocks coactivator binding to human estrogen receptor beta; TR-FRET ER-beta LBD / SRC1-Cy5 peptide binding; receptor agonist-loaded with 1 µM estradiol; inhibition, % at 25.6 µM; hit rate 1.3% among 86,000; AID 633;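 active = compounds whose percent inhibition of the receptor-coactivator binding signal exceeds about 50% in the single-dose screen, limit read from the data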;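 note: 0% = receptor plus peptide wells without compound and 100% = peptide-only wells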
Target sequence (Q92731 whole entry, looked up, the tested form may be a part): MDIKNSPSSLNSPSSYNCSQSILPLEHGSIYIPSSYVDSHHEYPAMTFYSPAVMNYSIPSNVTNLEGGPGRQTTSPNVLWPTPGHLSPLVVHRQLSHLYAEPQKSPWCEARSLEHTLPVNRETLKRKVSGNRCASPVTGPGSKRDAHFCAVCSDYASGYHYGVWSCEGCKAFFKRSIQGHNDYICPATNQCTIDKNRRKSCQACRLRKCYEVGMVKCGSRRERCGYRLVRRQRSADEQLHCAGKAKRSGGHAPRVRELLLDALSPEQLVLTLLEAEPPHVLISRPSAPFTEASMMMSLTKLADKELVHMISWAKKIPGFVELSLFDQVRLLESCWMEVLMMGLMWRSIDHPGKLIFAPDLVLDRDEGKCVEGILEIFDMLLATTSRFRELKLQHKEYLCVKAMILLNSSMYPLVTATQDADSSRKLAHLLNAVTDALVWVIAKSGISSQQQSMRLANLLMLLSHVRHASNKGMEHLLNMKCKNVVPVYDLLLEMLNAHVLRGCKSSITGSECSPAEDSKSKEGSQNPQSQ
FAK blocker – inhibitors of human focal adhesion kinase | biochemical FAK kinase activity assay | hit rate 0.84% among 97,000 | AID 727 | Q05397 | inhibition, %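 (tested at 7 µM)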; in the data active = inhibition above about 19%;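 note: 0% = DMSO and 100% = reference compound high control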
* marks the source's active call; other numbers are inactive results; . = not tested or not shown; [ ] = another dose, or the depositor's remark. In the library only some 3.3% were active in any assay of this set; here they are far more common.

SMILES	Smad3 inh	ERa SRC1 inh	Candida biofilm	ERa SRC1 pot	ERb coact inh	FAK blocker
CSc1nnc(C)c(=O)[nH]1	6	-10	9	108	3	-3
Cc1ccc2nc(N3CCN(C(=O)c4cccs4)CC3)c(C#N)cc2c1	6	10	7	179	9	.
O=C(Nc1ccc2c(c1)oc1ccccc12)c1ccc2c(c1)OCO2	-2	7	5	152	0	1
CCn1ncc(Br)c1C(=O)Nc1ccccc1C(=O)OC	1	-8	6	98	-4	53*
COc1ccc(CC(=O)Nc2cccc(-c3nnc(-c4ccccc4)o3)c2)cc1OC	6	30	8	138	17	-3
COc1ccc(-c2cc(=O)oc3cc4occ(C)c4cc23)cc1	.	.	.	.	.	4
COc1cc2[nH]c(=O)n(Cc3ccc(C(=O)NC4CCCC4)cc3)c(=O)c2cc1OC	-2	6	24*	105	-4	1
N#CC1=C(SCC(=O)Nc2cccc3cccnc23)NC(=O)C(C#N)C12CCCCC2 (centres undefined)	2	66*[fluorescence artefact?]	8	51	51*	-2
CCSc1nnc(NC(=O)CSc2nc(CC)nc3c2c(=O)n(C)c(=O)n3C)s1	-19	-2	2	254*	1	0
O=C(Nc1nc(-c2ccccc2)cs1)C1CCCN(S(=O)(=O)c2ccccc2)C1 (centres undefined)	11	-3	8	109	-1	0
Cc1ccc(-c2nc3ncccc3o2)cc1NC(=O)Cc1ccc(Cl)cc1	-17	52*[fluorescence artefact?]	6	132	37	0
CCOC(=O)C1=C(O)/C(=C\c2ccc(CNC(=O)C(=O)Nc3ccccc3)o2)N=C1C	1	81*	2	38	72*	6
CCOC(=O)Cc1nn(C)c(=O)c2ccccc12	-5	2	-2	97	63*	7
Cn1c(SCC(=O)Nc2cccc(F)c2)nnc1-c1cc2ccccc2o1	-215	-32	8	688*[fluorescence artefact?]	0	-11
N=C(N)SCCc1ccccn1	0	.	.	.	.	.
COc1ccc2c(c1)N(CC[C@H]1CCCCN1C)c1ccccc1S2	7	.	.	.	.	.
C=CCn1c(O)c(C(CC)=NCc2cccnc2)c(=O)[nH]c1=O	7	-1	-2	112	50*	0
O=c1oc2ccc3ccccc3c2cc1-c1nc2ccccc2o1	-7	51*[fluorescence artefact?]	3	177	27	19*
CCN1CCN(c2ccc(NC(=O)Cc3ccccc3)cc2)CC1	-4	35	5	60	49	7
Cc1c(C(=O)OCC(C)C)[nH]c2c1C(=O)CC(c1cccs1)C2 (centres undefined)	2	-1	6	103	1	4
COc1ccc(N2CSC3=C(C#N)C(c4cc(OC)ccc4OC)CC(=O)N3C2)c(OC)c1 (centres undefined)	34	-9	11	84	15	-6
COc1cc2c(cc1NC(=S)Nc1cccc(C(F)(F)F)c1)oc1ccccc12	-9	2	-1	95	-6	0
CCOc1ccccc1C(=O)OCC(=O)Nc1ccc(OC(F)F)cc1	.	.	.	.	.	2
COc1ccc(-c2csc(NC(=O)c3cc(C)on3)c2C#N)cc1OC	1	-1	4	264*	-5	0
Cc1ccc(-c2nc3cccnc3o2)cc1NC(=O)COc1ccc(Cl)cc1C	9	42	3	210*[fluorescence artefact?]	32	10
SMILES	Smad3 inh	ERa SRC1 inh	Candida biofilm	ERa SRC1 pot	ERb coact inh	FAK blocker
O=C(CSc1nnc(-c2ccco2)n1-c1ccccc1)N1CCc2ccccc21	2	1	11	125	-1	0
COc1ccc(-c2cn(-c3ccc(C)cc3)c(=O)n2CC(=O)Nc2ccc(OC)cc2OC)cc1	4	-2	5	98	6	3
O=P(O)(O)O[C@@H]1O[C@H](CO)[C@@H](O)[C@H](O)[C@H]1O	5	.	.	.	.	.
COc1cc(/C=C2/C(=N)N3C=CSC3=NC2=O)ccc1OCCCOc1c(C)cccc1C	2	90*[fluorescence artefact?]	8	120	43	7
CC(C)[C@@H](C)/C=C/[C@@H](C)[C@@H]1CC[C@@H]2C3=CC=C4C[C@@H](O)CC[C@]4(C)[C@@H]3CC[C@]21C	21	.	.	.	.	.
Cc1noc(C)c1S(=O)(=O)N1CCCC(C(=O)N2CCN(C3CCCCC3)CC2)C1 (centres undefined)	8	-3	6	113	-4	.
CCCn1c(=O)c(C(=O)Nc2nnc(CC)s2)c(O)c2ccccc21	53*[fluorescence artefact?]	9	3	78	7	.
c1ccc([C@H](CCN2CCCC2)c2ccccn2)cc1	-8	.	.	.	.	.
COc1cccc2cc(C(=O)Nc3cccc(C)n3)c(=O)oc12	4	35	8	253*	25	.
CC(=O)OCC(=O)[C@@]12OC(C)(C)O[C@@H]1C[C@H]1[C@H]3CC=C4C[C@@H](O)CC[C@]4(C)[C@@H]3CC[C@@]12C	98*	.	.	.	.	.
CCN(CC)C(=O)c1cc2c(=O)n3cccc(C)c3nc2n1C	10	2	10	96	-5	17
CCN(CC)c1ccc(/C=c2\sc3nnc(-c4ccccc4Cl)n3c2=O)cc1	-17	-2	6	147	-3	0
Cc1cccc(NC(=S)NNC(=O)CCn2cc(C)cn2)c1	.	.	.	.	.	-4
COc1ccc(CC(=O)Nc2ccc(-c3nnc(-c4ccccc4)o3)cc2)cc1OC	-110	70*[fluorescence artefact?]	8	97	51*[fluorescence artefact?]	-30
O=C(CN1C(=O)c2ccccc2C1=O)Nc1ccc(-c2nc3ccccc3o2)cc1	4	-2	0	213*	-2	4
CCC(C)C(NC(=O)c1ccccc1NC(=O)c1ccc(OC)cc1)C(=O)NCc1ccco1 (centres undefined)	5	67*[fluorescence artefact?]	-4	65	40	-4
Ic1ccc2c(c1)N(c1ccccc1)c1cc(Nc3ccc4nc5ccc(I)cc5[n+](-c5ccccc5)c4c3)ccc1N2	90*	.	.	.	.	.
Cc1cc(C)c2c(=O)[nH]c(SCC(=O)c3ccc(C(C)C)cc3)nc2n1	-10	12	-1	558*[fluorescence artefact?]	12	-10
CC1(C)Cc2ccccc2C(=O)N1	17	-1	4	132	18	-7
Cc1ccccc1S(=O)(=O)Nc1nc2ccccc2nc1N1CCOCC1	-15	-28	1	101	-1	-12
COCCOC(=O)c1c(C)oc2ccc(NS(=O)(=O)c3ccc(C(=O)O)cc3)cc12	-2	39	-3	49	54*[fluorescence artefact?]	.
COc1ccc(CC(=O)OCC(=O)Nc2ncc(Cl)cc2Cl)cc1	-2	52*[fluorescence artefact?]	7	53	43	3
O=C1c2cccc3cccc(c23)C(=O)N1c1ccc2ncccc2c1	4	71*[fluorescence artefact?]	8	172	23	12
NS(=O)(=O)c1ccc(CCNC2CC(=O)N(CCc3ccccc3)C2=O)cc1 (centres undefined)	7	-2	.	107	66*	-7
COc1ccccc1NC(=O)CSc1ncnc2c1oc1ccccc12	-9	10	-4	163	23	4
COc1ccc2oc(C(=O)OCC(=O)c3ccc4c(c3)OCCO4)c(C)c2c1	-2	7	2	229*	0	0
Cc1ccccc1CSCC(=O)NC(=O)NCc1ccco1	-15	55*	8	82	40	.
